Shown are actives, neighbours in structure and some others; about 28% of the full set was active somewhere.
CYP2C9 inhib: blocks human cytochrome P450 2C9; 96,000 tested, 20% active; CYP2C9 Supersomes, luciferin-H conversion, luminescence; AID 777; inhibition, % at 5 µM;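 active means blocking of liver enzyme CYP2C9 beyond about 50% at 5 µM, limit read from the data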
CYP2C19 inh: blocks human cytochrome P450 2C19; P33261; CYP2C19 Supersomes, luciferin-H EGE luminescence, 30 min; inhibition, % at 5 µM; 96,000 tested, 21% active; AID 778;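 active means CYP2C19 inhibition above a set limit at 5 µM in the primary screen, cut at about 50% in these data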;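 further: plate controls were negative control wells for no effect and 2.5 mM tranylcypromine positive control for full effect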
CYP2C9 activ: activators of human CYP2C9; P11712; recombinant CYP2C9, luciferin-H conversion, luminescence; stronger effect = higher value; factor 1 = untreated enzyme, 0 = blocked; activation factor at 5 µM; 96,000 tested, 1.4% active;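 active means activation factor of 2 or more for CYP2C9 at a 5 µM dose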;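 further: 0 = sulfaphenazole-blocked wells and 1 = vehicle-only wells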
D1 mod: D1 dopamine receptor (human) allosteric modulation | HEK293 D1, CRE-luciferase, dopamine EC30 potentiation; actives deviate in either direction | AID 641 | B-score at 10 µM | 58,000 tested, 5.9% active | P21728;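 active means luminescence count or its row- and column-corrected plate score outside the 99.7% band of the plate's sample wells, on either side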
DAT uptake mod: modulates human dopamine transporter uptake under cocaine | Q01959 | LLC-PK1 hDAT cells, [14C]-dopamine uptake with cocaine IC80; actives deviate in either direction | B-score at 10 µM | 110,000 tested, 1.3% active;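 active means Z score or B-score, a plate-position-corrected score, falls beyond the plate's 99.7% confidence bounds, in either direction; inactive means both scores lie inside the 99.7% bounds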;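 further: scored against the spread of the other compound wells on the same plate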
Target sequence (Q01959 whole entry, looked up): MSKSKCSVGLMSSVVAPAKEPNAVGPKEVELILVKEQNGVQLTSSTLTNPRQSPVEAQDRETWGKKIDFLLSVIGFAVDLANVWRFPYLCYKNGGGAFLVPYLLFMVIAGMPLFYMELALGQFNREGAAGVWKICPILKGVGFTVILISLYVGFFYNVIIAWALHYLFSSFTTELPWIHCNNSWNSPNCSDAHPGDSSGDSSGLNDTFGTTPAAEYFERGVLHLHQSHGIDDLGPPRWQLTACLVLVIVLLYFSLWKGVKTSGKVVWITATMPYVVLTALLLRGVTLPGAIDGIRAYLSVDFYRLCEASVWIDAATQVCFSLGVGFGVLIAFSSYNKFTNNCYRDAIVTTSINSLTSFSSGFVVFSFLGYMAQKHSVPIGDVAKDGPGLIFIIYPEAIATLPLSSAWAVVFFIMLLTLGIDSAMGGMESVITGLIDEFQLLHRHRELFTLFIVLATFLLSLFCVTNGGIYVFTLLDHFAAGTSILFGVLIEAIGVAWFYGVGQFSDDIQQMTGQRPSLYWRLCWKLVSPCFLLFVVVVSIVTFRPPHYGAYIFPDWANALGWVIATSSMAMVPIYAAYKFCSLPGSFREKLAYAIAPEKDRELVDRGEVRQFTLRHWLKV
CYP2C19 act: cytochrome P450 2C19 (human) activation | activation factor at 5 µM | 96,000 tested, under 10 active | recombinant CYP2C19, luciferin-H EGE luminescence; stronger effect = higher value; 0 = fully inhibited enzyme, 1 = untreated enzyme | AID 1025 | P33261;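 active means activation factor of at least 2 at 5 µM in the primary screen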;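 further: 0 = wells with 2.5 mM tranylcypromine and 1 = vehicle-only wells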
Active calls of the source: *; . = no result shown; ! = a repeat was not active.

SMILES | CYP2C9 inhib | CYP2C19 inh | CYP2C9 activ | D1 mod | DAT uptake mod | CYP2C19 act
N#CC1=C2SCN(Cc3ccccc3)CN2C(=O)CC1c1ccc2c(c1)OCO2 (stereo not drawn) | 58.8* | 53.7* | 0.4 | -0.69 | -1.55 | 0.5
CCOC(=O)CN1CCc2c(C)nc3c(-c4ccc(OC)c(OC)c4)cnn3c21 | 12.9 | -5.9 | 0.9 | . | -0.0142 | 1.1
COc1ccc(C(=O)Nc2cc(C)c3c(=O)oc4ccccc4c3n2)cc1 | 5.1 | -7.7 | 0.9 | . | -0.246 | 1.1
Cc1cc(-c2nc3cccnc3s2)ccc1NS(=O)(=O)c1cccs1 | . | . | . | . | 0.151 | .
CC(C)OC(=O)C(NC(=O)c1ccccc1)=C1CCCCC1 | 33.6 | 13.8 | 0.7 | -1.43 | -0.571 | 0.9
CCOc1ccccc1N(C)C(=O)C1CCN(S(=O)(=O)c2cccc3nonc23)CC1 | 94.1* | 84.9* | 0.1 | 0.682 | 0.0155 | 0.2
Cc1cc(=O)oc2c1c(C)nn2-c1ccc(C(=O)OC(C)C)cc1 | 23.9 | 13.6 | 0.8 | -0.268 | . | 0.9
CCN(CC)CCn1c(=S)[nH]c2cc3c(cc2c1=O)OCO3 | 8.4 | 0.8 | 0.9 | -1.11 | -1.14 | 1
CS(=O)(=O)N(CC(=O)N1CCCCCC1)c1ccc2c(c1)OCCO2 | -65.3 | 18.5 | 1.7 | -0.434 | -0.0642 | 0.8
CCc1ccc(NCCC(=O)c2ccc(Br)cc2)cc1 | 50.5* | 86.3* | 0.5 | . | 0.19 | 0.1
COc1ccc(OC)c(S(=O)(=O)Nc2ccc(C)c(C)c2)c1 | 83.8* | 99.0* | 0.2 | . | 0.493 | 0
Cc1ccc(C2C(=O)N(C3CCCC3)CC(=O)N2C2CCCCC2)cc1 (stereo not drawn) | 21.4 | 17.1 | 0.8 | . | -0.649 | 0.8
CCCNC(=O)C1CC(c2ccc(C(F)(F)F)cc2)=NO1 (stereo not drawn) | . | . | . | . | 0.158 | .
C=C(C)CN=c1scc(C)n1/N=C/c1ccco1 | 44.2 | 87.6* | 0.6 | -0.0137 | -0.48 | 0.1
CCCCNC(=O)CC1SC(=NCC)N(CC)C1=O (stereo not drawn) | -73.5 | 36.7 | 1.7 | . | -0.931 | 0.6
O=C(CCC1CCCCC1)NNC(=O)NC12CC3CC(CC(C3)C1)C2 | 15.7 | 95.2* | 0.8 | . | 0.866 | 0
O=C(NCCc1ccc(Cl)cc1)C1CCN(S(=O)(=O)c2cccc3nonc23)CC1 | -150.9 | 26.0 | 2.5* | -0.0958 | -2.16* | 0.7
CN1CCN(Cn2cc(/C=C/C(=O)c3ccccc3)c3ccccc32)CC1 | 95.7* | 81.4* | 0 | . | 0.44 | 0.2
COc1ccc(OC)c(N(CC(=O)Nc2cccnc2)S(=O)(=O)c2ccc(OC)c(OC)c2)c1 | 90.1* | 88.0* | 0.1 | . | -2.7*! | 0.1
CCOC(=O)c1c(C)[nH]c(C(=O)COC(=O)c2oc3ccc(OC)cc3c2C)c1C | 28.8 | 45.3 | 0.7 | . | -0.233 | 0.5
Cc1cccc(NC(=O)c2ccc(NS(=O)(=O)c3c(C)noc3C)cc2)c1 | 40.2 | 4.4 | 0.6 | 0.778 | -0.303 | 1
CN1CCN(CC(=O)O)CC1 | 54.5* | 8.5 | 0.5 | . | 0.5 | 0.9
CCCNC(=O)Cn1cnc2sc(C(=O)Nc3cc(OC)c(OC)c(OC)c3)c(C)c2c1=O | 48.4 | 37.3 | 0.5 | . | 0.258 | 0.6
O=C(Nc1ccc(O)c(C(=O)O)c1)c1ccc2c(c1)C(=O)N(CC1CCCO1)C2=O (stereo not drawn) | 65.5* | 1.5 | 0.3 | -0.0744 | -0.332 | 1
COc1ccc(CNC(=O)CN2C(=O)C3CCCN3c3ncc(Cl)cc32)cc1 (stereo not drawn) | 52.1* | 82.5* | 0.5 | . | -0.175 | 0.2
SMILES | CYP2C9 inhib | CYP2C19 inh | CYP2C9 activ | D1 mod | DAT uptake mod | CYP2C19 act
COC(=O)c1ccccc1NC(=O)CN(C)S(=O)(=O)c1ccc(OC)cc1 | -3.3 | 72.5* | 1 | -0.904 | 0.0665 | 0.3
Cc1ccc(NC(=O)COc2ccccc2CNC(C)(C)CC(C)(C)C)cc1 | 6.3 | 45.8 | 0.9 | . | 0.476 | 0.5
C=C(C)CSC1=C(C#N)C(c2ccccc2Cl)CC(=O)N1 (stereo not drawn) | 70.2* | 58.2* | 0.3 | . | -0.125 | 0.4
Cc1cccc(OCC(=O)Nc2ccccc2N2CCN(C(=O)C(C)C)CC2)c1C | 55.7* | 30.0 | 0.4 | 0.262 | -0.429 | 0.7
O=C(Nc1cccnc1)c1cc(-c2cccs2)on1 | -2.4 | -8.1 | 1 | -1.8 | -1.82 | 1.1
CCOC(=O)C1=C(C)NC(SC)=NC1c1ccc(OC)cc1 (stereo not drawn) | . | . | . | . | 1.65 | .
CCNC(=S)N/N=C/c1cccs1 | 0.7 | 13.0 | 1 | . | -1.39 | 0.9
O=S(=O)(Nc1ccc(-c2nc3cccnc3s2)cc1)c1ccc(Cl)s1 | 100.0* | -3.6 | 0 | . | -1.65 | 1
CCOc1ccccc1-n1nnnc1SCC(=O)NC(=O)NCc1ccco1 | 27.0 | 78.8* | 0.7 | -1.46 | 1.79 | 0.2
Cc1ccc(C(=O)Oc2ccccc2N2C(=O)C3CCC(C)CC3C2=O)cc1 (stereo not drawn) | 58.1* | 54.5* | 0.4 | . | 0.0736 | 0.5
O=C(Nc1cccc(Cl)c1)Nc1ccccc1C(=O)NCc1ccco1 | 57.6* | 13.9 | 0.4 | . | -0.214 | 0.9
COc1ccc(C(=O)CSc2nnc(Cn3nnc4ccccc43)n2C)cc1 | 28.5 | 15.7 | 0.7 | . | 0.464 | 0.8
O=C(NCc1ccco1)c1cnn2c1NC(c1ccccc1)CC2C(F)(F)F (stereo not drawn) | 82.6* | 45.4 | 0.2 | . | 1.89 | 0.5
COc1ccc2c(c1OC)CN(C)CCc1cc3c(cc1C(O)C2)OCO3 (stereo not drawn) | -22.7 | 79.5* | 1.2 | -0.241 | -0.522 | 0.2
COc1cccc(COc2cc3ccccc3nc2C)c1 | 77.6* | 43.3 | 0.2 | . | -0.763 | 0.6
Cc1nc2ccccc2cc1OCc1ccc(Cl)cc1 | 24.9 | 0.8 | 0.8 | . | -2.1 | 1
COc1ccc(Oc2coc3c(CN(C)C)c(O)ccc3c2=O)cc1 | -6.2 | -8.5 | 1.1 | -4.34* | -0.86 | 1.1
COc1ccc(CCN2C(=O)C3C4CC(C5C(C(=O)O)=NOC45)C3C2=O)cc1OC (stereo not drawn) | -8.7 | 7.5 | 1.1 | . | -1.29 | 0.9
CC/C(=N\NC(=O)CSCc1ccc(Cl)cc1)c1ccc2c(c1)OCCO2 | 58.7* | 77.5* | 0.4 | . | -1.11 | 0.2
COc1ccc(NC(=O)N[C@@H](CCSC)C(=O)O)cc1Cl | -0.9 | 14.2 | 1 | -0.761 | 1.56 | 0.9
CC(=O)Nc1cc(OC(=O)c2ccco2)cc(OC(=O)c2ccco2)c1 | 66.1* | 26.5 | 0.3 | 0.0268 | 0.585 | 0.7
CCCCNCc1cc(Cl)c(OCCC)c(OCC)c1 | 35.1 | 68.0* | 0.6 | . | 0.22 | 0.3
CS(=O)(=O)c1ccc2nc(N)sc2c1 | -2.3 | 3.2 | 1 | -1.77 | -0.346 | 1
COc1ccc(-c2n[nH]c(C)c2-c2ccc(Cl)cc2)c(O)c1OC | -21.5 | -10.1 | 1.2 | -1.56 | -0.0204 | 1.1
CCOc1cc(C)ccc1OCc1nnc(SCC(=O)c2cccc([N+](=O)[O-])c2)n1C | -57.1 | -6.5 | 1.6 | . | -0.0782 | 1.1
CN1CCN(c2ccccc2NC(=O)COc2ccccc2)CC1 | -2.6 | -2.8 | 1 | . | -0.0839 | 1

Screens: PubChem, several laboratories
